Compound activity: PubChem, The Scripps Research Institute Molecular Screening Center
TEAD-YAP inh – TEAD-YAP interaction inhibition; HEK-TIYL cells, TEAD-Gal4/YAP UAS-luciferase luminescence; inhibition, % at 9.12 µM; actives 1.4% (n = 640,000); in the data active = inhibition above about 32%;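 also: 0% = median of test compound wells and 100% = reference inhibitor wells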
FBW7 activator – human FBW7 E3 ligase activation, primary screen; Q969H0; AlphaScreen FBW7–phospho-cyclin E peptide binding, activator screen; normalized activity (activation), % at 26.1 µM; actives 0.13% (n = 650,000); AID 1259310; in the data active = normalized activity above about 1.9%;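 also: purified mutant Fbw7 with reduced substrate affinity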
GPR151 activ – human GPR151 activation. Q8TDV0. PathHunter beta-arrestin GPR151 cells, luminescence. activation, % at 11.2 µM. actives 1% (n = 650,000). AID 1508602; in the data active = activation above about 4.9%;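 also: 0% = median of compound wells and 100% = cells with positive control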
MITF primary – human MITF inhibition, primary screen. AlphaScreen MITF homodimerization, bead proximity signal. O75030. inhibition, % at 2.6 µM. actives 0.91% (n = 650,000). AID 1259374; in the data active = inhibition above about 50%;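 also: 0% = vehicle wells with protein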
Target sequence (O75030 whole entry, looked up): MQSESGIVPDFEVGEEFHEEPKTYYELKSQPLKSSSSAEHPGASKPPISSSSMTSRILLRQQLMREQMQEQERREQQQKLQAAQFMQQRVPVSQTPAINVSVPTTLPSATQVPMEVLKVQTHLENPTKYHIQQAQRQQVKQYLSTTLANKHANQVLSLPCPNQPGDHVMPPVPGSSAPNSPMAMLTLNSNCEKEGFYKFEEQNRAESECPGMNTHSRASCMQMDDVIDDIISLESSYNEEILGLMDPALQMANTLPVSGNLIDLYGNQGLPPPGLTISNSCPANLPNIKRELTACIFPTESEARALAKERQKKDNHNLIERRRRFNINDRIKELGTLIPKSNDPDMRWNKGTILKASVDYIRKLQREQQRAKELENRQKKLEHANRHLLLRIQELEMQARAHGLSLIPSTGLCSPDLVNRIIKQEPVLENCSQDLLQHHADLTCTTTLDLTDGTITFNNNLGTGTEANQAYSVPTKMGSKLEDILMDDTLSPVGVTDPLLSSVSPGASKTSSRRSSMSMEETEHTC
Numbers without * were called inactive. Rows were chosen to be rich in hits. Some 3.4% of all compounds tested hit in one or more screens of this group.

SMILES | TEAD-YAP inh | FBW7 activator | GPR151 activ | MITF primary
O=C(Nc1ccc(-c2cn[nH]c2)cc1)[C@@H]1Cc2ccccc2CN1 | -5 | 0 | 0 | 13
N#C/C(=C\c1ccc([N+](=O)[O-])cc1)C(=O)Nc1ccc(S(N)(=O)=O)cc1 | -3 | 0 | 0 | -7
CCc1ccc2nc(N3CCC(C(=O)NC(C)C)CC3)sc2c1 | 40* | 0 | 1 | -10
O=C(NCc1ccccc1)NC1(C(=O)N2CCN(c3ncccn3)CC2)CCCCC1 | -8 | 0 | 0 | 4
COC(=O)c1cccc(NS(=O)(=O)c2ccc(C)cc2)c1 | 53* | 0 | 0 | 6
COC(=O)C1=C(C)Nc2nnnn2C1c1cccc(O)c1 (configuration not stated) | 0 | 0 | 1 | -12
COc1ccc(-c2nc(NC3CC3)c3ncn(-c4ccccc4)c3n2)cn1 | 48* | 0 | -1 | 18
COc1cccc(/C=N/NC(=O)c2ccc(NC(=O)c3ccc(F)cc3)cc2)c1O | 97* | 0 | 0 | 4
CNC(=O)c1ccccc1Nc1cc(Nc2ccc(C(=O)N(C)C)cc2OC)ncc1C(F)(F)F | 57* | 0 | -1 | 3
O=C(O)CCCCCNC(=O)COc1ccc(Cl)cc1Cl | 69* | 0 | 0 | 9
Cc1ccc([N+](=O)[O-])cc1S(=O)(=O)Nc1ccc(N)cc1 | -1 | 0 | -1 | 9
Cc1cccc(-n2ncc3c(N4CCN(c5ccccc5)CC4)ncnc32)c1 | -8 | 0 | 0 | -4
COc1cc(C(=O)N2CCN(c3cccc(Cl)c3)CC2)cc(OC)c1OC | 52* | 0 | 1 | 3
Cc1cc(O)cc2c1C(=O)/C(=C/c1cccnc1)O2 | 61* | 0 | -6 | -4
CCc1cccc(NC(=O)N[C@H]2C[C@H]3C(=O)N[C@@H](COCc4ccccc4)C(=O)N3C2)c1 | 15 | 0 | 0 | 6
CCC1(C)CC(CCNCc2ccc(F)cc2)(c2ccc(C)cc2)CCO1 (configuration not stated) | 1 | 0 | 0 | 6
COc1ccc(-c2nc(C(N)=O)c3[nH]c(=O)n(-c4ccc(F)cc4)c3n2)cc1OC | 8 | 0 | -2 | 1
Cc1ccc(N2C(=O)NC(=O)/C(=C\c3cc(C)n(C)c3C)C2=O)cc1 | 5 | 0 | -1 | 15
COc1cccc(C(=O)N2CC(=O)Nc3ccccc32)c1 | 42* | 0 | -1 | -14
O=[N+]([O-])c1ccc2c(c1)C1C=CCC1C(c1ccc(S(=O)(=O)N3CCOCC3)cc1)N2 (configuration not stated) | 42* | 0 | 0 | 5
c1nc(NCCN2CCOCC2)c2c3c(sc2n1)CCCC3 | -6 | 0 | 1 | -4
COC(=O)c1ccccc1NC(=O)COc1ccc2oc3c(c2c1)CCCC3 | 2 | 0 | 0 | -11
CCc1nnc2n1N=C(c1ccc3c(c1)OCCO3)CS2 | 51* | 0 | 0 | 12
CC(C)c1ccc(CN2CCc3nnc(CCNC(=O)Cc4ccc(F)cc4)n3CC2)cc1 | 2 | 0 | 1 | 4
O=C1CC(C(=O)Nc2nc3ccc(Cl)cc3s2)c2ccccc21 (configuration not stated) | -2 | 0 | 2 | -1
SMILES | TEAD-YAP inh | FBW7 activator | GPR151 activ | MITF primary
CCOC(=O)c1c(N)sc(C(=O)Nc2ccccc2F)c1C | 48* | 0 | -6 | -8
O=C(NCCOc1ccccc1)c1ccc2ccccc2n1 | 53* | 0 | -1 | -14
CCn1c(=O)c2c(nc3n2CCCN3c2ccc(Br)cc2)n(C)c1=O | 1 | 0 | 0 | 2
COc1cc(Nc2nc(-c3ccc(N4CCOCC4)nc3)nc3nc[nH]c23)cc(OC)c1OC | 52* | 1 | -1 | 21
Cc1nc(-c2ccccn2)cc(N2CCCCC2)n1 | 40* | -1 | 0 | -5
O=C(CN1C(=O)CCSc2ccccc21)N1CCC(Cc2ccccc2)CC1 | 6 | 0 | 1 | -3
C=CCN1/C(=C/C=C/c2sc3ccccc3[n+]2CC=C)Sc2ccccc21 | 89* | 0 | -1 | 45
O=C(c1ccc(Cl)cc1)N1CCN(C(=O)c2ccc(Cl)cc2)CC1 | 0 | 0 | 1 | -6
c1ccc(-c2nc(NCCN3CCOCC3)c3ncn(-c4ccsc4)c3n2)cc1 | 33* | 0 | 1 | 5
